{"source": "PubChem BioAssay (NCATS)", "note": "Records with an inconclusive call do not appear. Where a call stands in place of a potency, no number is given. Activity calls are given as the source filed them. Calls follow the shape of the dose curve; as a rule, active = well fitted inhibition curve with a large enough effect; inconclusive = small, poorly fitted or top-dose-only effect; inactive = no such curve, though single readings can be large or run the other way."}
{"molecular_target": "Rap guanine nucleotide exchange factor 3 (Homo sapiens) (UniProt O95398)", "sequence (O95398 whole entry, looked up)": "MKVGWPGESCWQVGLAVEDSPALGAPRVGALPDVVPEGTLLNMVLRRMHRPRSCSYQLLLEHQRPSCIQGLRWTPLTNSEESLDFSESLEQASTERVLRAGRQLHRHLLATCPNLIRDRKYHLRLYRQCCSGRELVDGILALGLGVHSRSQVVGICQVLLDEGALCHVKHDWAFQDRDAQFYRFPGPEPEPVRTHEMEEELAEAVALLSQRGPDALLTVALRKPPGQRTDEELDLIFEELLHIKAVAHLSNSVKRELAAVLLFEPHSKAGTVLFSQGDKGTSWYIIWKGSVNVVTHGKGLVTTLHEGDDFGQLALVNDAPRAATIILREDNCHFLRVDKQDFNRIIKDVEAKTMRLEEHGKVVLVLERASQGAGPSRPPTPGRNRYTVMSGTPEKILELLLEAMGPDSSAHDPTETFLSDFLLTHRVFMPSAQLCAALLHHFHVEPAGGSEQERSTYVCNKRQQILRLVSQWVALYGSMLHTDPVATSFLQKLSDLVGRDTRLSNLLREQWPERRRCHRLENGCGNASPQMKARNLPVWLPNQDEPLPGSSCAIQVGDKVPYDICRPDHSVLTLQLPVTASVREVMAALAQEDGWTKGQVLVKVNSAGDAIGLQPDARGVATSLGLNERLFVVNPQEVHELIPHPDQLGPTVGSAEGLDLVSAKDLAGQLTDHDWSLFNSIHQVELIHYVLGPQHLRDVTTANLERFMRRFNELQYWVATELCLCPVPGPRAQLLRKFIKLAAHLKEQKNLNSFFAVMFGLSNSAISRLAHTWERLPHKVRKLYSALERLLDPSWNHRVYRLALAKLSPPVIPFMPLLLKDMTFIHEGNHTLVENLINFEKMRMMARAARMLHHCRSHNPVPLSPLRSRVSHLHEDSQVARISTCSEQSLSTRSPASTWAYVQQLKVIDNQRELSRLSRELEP", "assay": "Counterscreen qHTS for antagonist of cAMP-regulated guanine nucleotide exchange factor 3 (EPAC1) (AID 1645888)", "conditions": "Rap1B-BODIPY-GDP nucleotide exchange, fluorescence; series mostly up to 154 µM", "how_it_was_run": "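Measured: fluorescence of BODIPY-GDP bound to Rap1B, which falls as exchange proceeds. Conditions include 50 uM competing GDP, 5 and 30 min reads, and a later cAMP challenge for antagonist detection.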"}
{"smiles": "COc1cc2c(cc1NC(=O)C(C)Oc1ccc(Cl)cc1Cl)oc1ccccc12", "note": "(stereo not given)", "Potency": "inactive"}
{"smiles": "CCn1c2ccccc2c2cc(NC(=O)c3ccc(=O)oc3)ccc21", "Potency": "inactive"}
{"smiles": "CCCCCCn1c(=O)[nH]c2nc3cc(N)c(C)cc3nc2c1=O", "Potency": "inactive"}
{"smiles": "OCCCCC#Cc1c(-c2ccsc2)sc2ccccc12", "Potency": "inactive"}
{"smiles": "COC(=O)c1c(SC)nc2ccccc2c1OCc1ccc(Cl)cc1", "Potency": "inactive"}
{"smiles": "COCc1ccccc1C1=CC(=O)C[C@H](c2ccc(F)cc2)C1", "Potency": "inactive"}
{"smiles": "CC(NC(=O)c1ccc(Br)s1)c1ccncc1", "note": "(stereo not given)", "Potency": "inactive"}
{"smiles": "COc1cccc(-c2nc(N3CCN(c4ccccc4)CC3)c3ccccc3n2)c1O", "Potency": "inactive"}
{"smiles": "Cc1cc(Br)cc(C=Nc2ccc(N3CCOCC3)cc2)c1O", "Potency": "inactive"}
{"smiles": "O=C1/C(=C\\c2cccnc2)Sc2ccccc21", "Potency": "inactive"}
{"smiles": "O=S(=O)(Nc1ccccc1N1CCCCC1)c1ccccc1", "Potency": "inactive"}
{"smiles": "Cc1cccc(CNC(=O)c2ccc(-c3nc(CS(=O)(=O)c4ccccc4)c(C)o3)cc2)c1", "Potency": "inactive"}
{"smiles": "Cc1ccc(CNc2cc(C)nc3nc(-c4ccc(C)cc4)nn23)cc1", "Potency": "inactive"}
{"smiles": "CCOc1ccc(NC(=O)CSc2nc(-c3cccc(Cl)c3)nc3c2Cc2c(CO)cnc(C)c2O3)cc1", "Potency": "inactive"}
{"smiles": "COc1cc(NC(=O)CCNC(=O)Cn2ccc3ccccc3c2=O)cc(OC)c1OC", "Potency": "inactive"}
{"smiles": "COc1ccc(-n2c(O)c(/C=N/NS(=O)(=O)c3cc(C)ccc3C)c3ccccc3c2=O)cc1OC", "Potency": "inactive"}
{"smiles": "CCOc1ccccc1N1CCN(C(=O)c2cc3c(s2)CCC3)CC1", "Potency": "inactive"}
{"smiles": "COc1cc2c(cc1OC)C(c1cccc(Cl)c1)CC(=O)N2", "note": "(stereo not given)", "Potency": "inactive"}
{"smiles": "OC(c1ccc2ccccc2n1)c1c(Cl)cccc1Cl", "note": "(stereo not given)", "Potency": "inactive"}
{"smiles": "CCc1ccc(CNC(=O)Cn2nc(C)n3c(cc4cc(C)ccc43)c2=O)cc1", "Potency": "inactive"}
{"smiles": "Cc1cc(C)cc(NC(=O)c2sc3nc(-c4cc5ccccc5oc4=O)[nH]c(=O)c3c2C)c1", "Potency": "inactive"}
{"smiles": "COc1ccc(C(NC(=O)c2cc(OC)ccc2OC)c2ccccc2)cc1", "note": "(stereo not given)", "Potency": "inactive"}
{"smiles": "N#CC(C#N)=C1C=C2C=C(N3CCOCC3)CCC2CC1", "note": "(stereo not given)", "Potency": "inactive"}
{"smiles": "COc1ccc(Br)cc1CN(C)CC(=O)Nc1c(Cl)cccc1Cl", "Potency": "inactive"}
{"smiles": "Cc1cc2ccccn2c1C(=O)c1ccc(Cl)c([N+](=O)[O-])c1", "Potency": "inactive"}
{"smiles": "CC(=O)c1cccc(NC(=O)Cn2cc(C(=O)c3cccc(Cl)c3)c(=O)c3ccc(C)nc32)c1", "Potency": "inactive"}
{"smiles": "CCOc1cc(CNc2ccc(O)cc2)ccc1OCc1ccc(Cl)cc1", "Potency": "inactive"}
{"smiles": "Cc1cccc(Cn2c(-c3cccs3)nc3ccccc32)c1", "Potency": "inactive"}
{"smiles": "CCOc1cc(-c2ccc(OC(=O)c3ccc(OC)cc3)c(OC)c2)cc(=O)c2c(C)oc(C)c12", "Potency": "inactive"}
{"smiles": "COc1cc(SC)ccc1C(=O)NC1CCCc2ccccc21", "note": "(stereo not given)", "Potency": "inactive"}
{"smiles": "Cc1ccccc1SCC(=O)Nc1cc(C(F)(F)F)ccc1N1CCOCC1", "Potency": "inactive"}
{"smiles": "Cc1ccc(S(=O)c2ccc([N+](=O)[O-])c3nonc23)cc1", "note": "(stereo not given)", "Potency": "inactive"}
{"smiles": "CCN(C(=O)c1sc2cc(OC)ccc2c1Cl)c1ccccc1", "Potency": "inactive"}
{"smiles": "COC(=O)C1=C(C)N(c2ccc(OC)cc2)C(C)=C(C(=O)OC)C1c1ccccc1", "Potency": "inactive"}
{"smiles": "COc1ccc(-c2nc3ccccc3n2Cc2ccccc2)cc1", "Potency": "inactive"}
{"smiles": "CCOc1ccccc1NC(=O)c1ccccc1-c1ccccc1", "Potency": "inactive"}
{"smiles": "Cc1ccc(CNC(=O)CN(c2cc(C)cc(C)c2)S(=O)(=O)c2c(C)[nH]c(=O)[nH]c2=O)cc1", "Potency": "inactive"}
{"smiles": "O=C(NCc1ccccc1F)c1ccc(CN2CC(=O)N3CCCCC3C2=O)cc1", "note": "(stereo not given)", "Potency": "inactive"}
{"smiles": "CCOc1ccc(-n2cnc3scc(-c4ccc(OC)c(OC)c4)c3c2=O)cc1", "Potency": "inactive"}
{"smiles": "Cc1ccc(-c2noc(-c3nnn(CC(=O)Nc4cc(Cl)ccc4C)c3N)n2)cc1", "Potency": "inactive"}
